Measured values as given in PMC11102866, “Nucleosome-bound NR5A2 structure reveals pioneer factor mechanism by DNA minor groove anchor competition”.
Numbering of substitutions follows the chain as printed. Names and notes keep the numbering of the source.

B1: 18 (nucleosome)
DNA 1: ATCCTGGAGAATCCCGGTGCTCAAGGCCATCAATTGGTCGTAGACAGCTCTAGCACCGCTTAAACGCACGTACGCGCTGTCCCCCGCGTTTTAACCGCCAAGGGGATTACTCCCTAGTCTCCAGGCACGTGTCAGATATATACATCCTGTGAT
DNA 2: ATCACAGGATGTATATATCTGACACGTGCCTGGAGACTAGGGAGTAATCCCCTTGGCGGTTAAAACGCGGGGGACAGCGCGTACGTGCGTTTAAGCGGTGCTAGAGCTGTCTACGACCAATTGATGGCCTTGAGCACCGGGATTCTCCAGGAT
modifications: reconstituted with mouse histones H2A, H2B, H3.3 and H4
B2: 19 (nucleosome)
DNA 1: B1 DNA 1 with T21C, C22T, A23C, G25A, C27G, A29C, T30A
DNA 2: B1 DNA 2 with A124T, T125G, G127C, C129T, T131G, G132A, A133G
modifications: reconstituted with mouse histones H2A, H2B, H3.3 and H4
B3: 20 (nucleosome)
DNA 1: ATCCTGGAGAATCCCGGTGCCGTCAAGGCCAAATTGGTCGTAGACAGCTCTAGCACCGCTTAAACGCACGTACGCGCTGTCCCCCGCGTTTTAACCGCCAAGGGGATTACTCCCTAGTCTCCAGGCACGTGTCAGATATATACATCCTGTGAT
DNA 2: ATCACAGGATGTATATATCTGACACGTGCCTGGAGACTAGGGAGTAATCCCCTTGGCGGTTAAAACGCGGGGGACAGCGCGTACGTGCGTTTAAGCGGTGCTAGAGCTGTCTACGACCAATTTGGCCTTGACGGCACCGGGATTCTCCAGGAT
modifications: reconstituted with mouse histones H2A, H2B, H3.3 and H4
B4: 21 (nucleosome)
DNA 1: B3 DNA 1 with T23A, C24T, A25C, G27A, C29G, A31C
DNA 2: B3 DNA 2 with T123G, G125C, C127T, T129G, G130A, A131T
modifications: reconstituted with mouse histones H2A, H2B, H3.3 and H4
B5: 3 (nucleosome)
DNA 1: ATCCTTCAAGGCCACGGTGCCGAGGCCGCTCAATTGGTCGTAGACAGCTCTAGCACCGCTTAAACGCACGTACGCGCTGTCCCCCGCGTTTTAACCGCCAAGGGGATTACTCCCTAGTCTCCAGGCACGTGTCAGATATATACATCCTGTGAT
DNA 2: ATCACAGGATGTATATATCTGACACGTGCCTGGAGACTAGGGAGTAATCCCCTTGGCGGTTAAAACGCGGGGGACAGCGCGTACGTGCGTTTAAGCGGTGCTAGAGCTGTCTACGACCAATTGAGCGGCCTCGGCACCGTGGCCTTGAAGGAT
modifications: reconstituted with mouse histones H2A, H2B, H3.3 and H4
B6: 22 (nucleosome)
DNA 1: B3 DNA 1 with T23A, C24G, A25T, A26C, G27A, G28A, C29G, C30G, A31C, A32C
DNA 2: B1 DNA 2 with T122G, A124C, T125C, G126T, G127T, C128G, C129A, T130C, G132C, A133G
modifications: reconstituted with mouse histones H2A, H2B, H3.3 and H4
B7: 23 (nucleosome)
DNA 1: B1 DNA 1 with T21C, C22G, A24G, G26T, C28A, T30G, C31G, A32C, A33C, T34A
DNA 2: B1 DNA 2 with A120T, T121G, T122G, G123C, A124C, G126T, C128A, T130C, G132C, A133G
modifications: reconstituted with mouse histones H2A, H2B, H3.3 and H4
B8: 24 (nucleosome)
DNA 1: ATCCTGGAGAATCCCGGTGCCGAGGCTCAAGGCCAGGTCGTAGACAGCTCTAGCACCGCTTAAACGCACGTACGCGCTGTCCCCCGCGTTTTAACCGCCAAGGGGATTACTCCCTAGTCTCCAGGCACGTGTCAGATATATACATCCTGTGAT
DNA 2: ATCACAGGATGTATATATCTGACACGTGCCTGGAGACTAGGGAGTAATCCCCTTGGCGGTTAAAACGCGGGGGACAGCGCGTACGTGCGTTTAAGCGGTGCTAGAGCTGTCTACGACCTGGCCTTGAGCCTCGGCACCGGGATTCTCCAGGAT
modifications: reconstituted with mouse histones H2A, H2B, H3.3 and H4
B9: 25 (nucleosome)
DNA 1: B8 DNA 1 with T27C, C28T, A29C, G31A, C33G, A35C, G36A
DNA 2: B8 DNA 2 with C118T, T119G, G121C, C123T, T125G, G126A, A127G
modifications: reconstituted with mouse histones H2A, H2B, H3.3 and H4
B10: 26 (nucleosome)
DNA 1: ATCCTGGAGAATCCCGGTGCCGAGGCCGTCAAGGCCATCGTAGACAGCTCTAGCACCGCTTAAACGCACGTACGCGCTGTCCCCCGCGTTTTAACCGCCAAGGGGATTACTCCCTAGTCTCCAGGCACGTGTCAGATATATACATCCTGTGAT
DNA 2: ATCACAGGATGTATATATCTGACACGTGCCTGGAGACTAGGGAGTAATCCCCTTGGCGGTTAAAACGCGGGGGACAGCGCGTACGTGCGTTTAAGCGGTGCTAGAGCTGTCTACGATGGCCTTGACGGCCTCGGCACCGGGATTCTCCAGGAT
modifications: reconstituted with mouse histones H2A, H2B, H3.3 and H4
B11: 27 (nucleosome)
DNA 1: B10 DNA 1 with T29C, C30T, A31C, G33A, C35G, A37C, T38A
DNA 2: B10 DNA 2 with A116T, T117G, G119C, C121T, T123G, G124A, A125G
modifications: reconstituted with mouse histones H2A, H2B, H3.3 and H4
B12: 28 (nucleosome)
DNA 1: ATCCTGGAGAATCCCGGTGCCGAGGCCGCTTCAAGGCCAGTAGACAGCTCTAGCACCGCTTAAACGCACGTACGCGCTGTCCCCCGCGTTTTAACCGCCAAGGGGATTACTCCCTAGTCTCCAGGCACGTGTCAGATATATACATCCTGTGAT
DNA 2: ATCACAGGATGTATATATCTGACACGTGCCTGGAGACTAGGGAGTAATCCCCTTGGCGGTTAAAACGCGGGGGACAGCGCGTACGTGCGTTTAAGCGGTGCTAGAGCTGTCTACTGGCCTTGAAGCGGCCTCGGCACCGGGATTCTCCAGGAT
modifications: reconstituted with mouse histones H2A, H2B, H3.3 and H4
B13: 29 (nucleosome)
DNA 1: B12 DNA 1 with T31C, C32T, A33C, G35A, C37G, A39C, G40A
DNA 2: B12 DNA 2 with C114T, T115G, G117C, C119T, T121G, G122A, A123G
modifications: reconstituted with mouse histones H2A, H2B, H3.3 and H4
B14: 30 (nucleosome)
DNA 1: ATCCTGGAGAATCCCGGTGCCGAGGCCGCTCATCAAGGCCAAGACAGCTCTAGCACCGCTTAAACGCACGTACGCGCTGTCCCCCGCGTTTTAACCGCCAAGGGGATTACTCCCTAGTCTCCAGGCACGTGTCAGATATATACATCCTGTGAT
DNA 2: ATCACAGGATGTATATATCTGACACGTGCCTGGAGACTAGGGAGTAATCCCCTTGGCGGTTAAAACGCGGGGGACAGCGCGTACGTGCGTTTAAGCGGTGCTAGAGCTGTCTTGGCCTTGATGAGCGGCCTCGGCACCGGGATTCTCCAGGAT
modifications: reconstituted with mouse histones H2A, H2B, H3.3 and H4
B15: 31 (nucleosome)
DNA 1: B14 DNA 1 with T33A, C34T, A35C, G37A, C39G, A41C
DNA 2: B14 DNA 2 with T113G, G115C, C117T, T119G, G120A, A121T
modifications: reconstituted with mouse histones H2A, H2B, H3.3 and H4

Molecular target: NR5A2 wild type;histone octamer (Homo sapiens;, UniProt O00482;C0HKE1;Q6ZWY9;P84244;P62806 1-541;2-130;2-126;2-136;2-103, |)
Assay: SeEN-seq (EMSA of nucleosome library followed by sequencing); 0.8 uM human NR5A2; 20 mM Tris-HCl pH 7.5, 120 mM NaCl, 1 mM MgCl2, 10 uM ZnCl2, 1 mM DTT, 100 ug/ml BSA, room temperature, 30 min; 0.1 uM nucleosome library; high values mean tight binding

Binder	binding signal
B1	1.7 log2 enrichment (bound/unbound, relative to Widom 601)
B2	1.35 log2 enrichment (bound/unbound, relative to Widom 601)
B3	1.09 log2 enrichment (bound/unbound, relative to Widom 601)
B4	1.08 log2 enrichment (bound/unbound, relative to Widom 601)
B5	6.62 log2 enrichment (bound/unbound, relative to Widom 601)
B6	1.02 log2 enrichment (bound/unbound, relative to Widom 601)
B7	1.81 log2 enrichment (bound/unbound, relative to Widom 601)
B8	0.706 log2 enrichment (bound/unbound, relative to Widom 601)
B9	0.708 log2 enrichment (bound/unbound, relative to Widom 601)
B10	0.635 log2 enrichment (bound/unbound, relative to Widom 601)
B11	0.842 log2 enrichment (bound/unbound, relative to Widom 601)
B12	0.697 log2 enrichment (bound/unbound, relative to Widom 601)
B13	0.778 log2 enrichment (bound/unbound, relative to Widom 601)
B14	0.787 log2 enrichment (bound/unbound, relative to Widom 601)
B15	0.845 log2 enrichment (bound/unbound, relative to Widom 601)

Molecular target: mouse Nr5a2 wild type;histone octamer (Mus musculus;, UniProt P45448;C0HKE1;Q6ZWY9;P84244;P62806 1-560;2-130;2-126;2-136;2-103, |)
Assay: SeEN-seq (EMSA of nucleosome library followed by sequencing); 1.2 uM mouse Nr5a2; 20 mM Tris-HCl pH 7.5, 120 mM NaCl, 1 mM MgCl2, 10 uM ZnCl2, 1 mM DTT, 100 ug/ml BSA, room temperature, 30 min; 0.1 uM nucleosome library; high values mean tight binding

Binder	binding signal
B1	2.1 log2 enrichment (bound/unbound, relative to Widom 601)
B2	1.28 log2 enrichment (bound/unbound, relative to Widom 601)
B3	1.09 log2 enrichment (bound/unbound, relative to Widom 601)
B4	1.08 log2 enrichment (bound/unbound, relative to Widom 601)
B5	5.04 log2 enrichment (bound/unbound, relative to Widom 601)
B6	0.698 log2 enrichment (bound/unbound, relative to Widom 601)
B7	2.16 log2 enrichment (bound/unbound, relative to Widom 601)
B8	0.642 log2 enrichment (bound/unbound, relative to Widom 601)
B9	0.587 log2 enrichment (bound/unbound, relative to Widom 601)
B10	0.66 log2 enrichment (bound/unbound, relative to Widom 601)
B11	0.575 log2 enrichment (bound/unbound, relative to Widom 601)
B12	0.72 log2 enrichment (bound/unbound, relative to Widom 601)
B13	0.664 log2 enrichment (bound/unbound, relative to Widom 601)
B14	0.718 log2 enrichment (bound/unbound, relative to Widom 601)
B15	0.725 log2 enrichment (bound/unbound, relative to Widom 601)
